Calls of active or inactive are those of the source.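 The calls were made as follows: active = peak inhibition of the KCNQ2 potassium channel above 30% at some tested dose, plus a fitted dose response curve; inactive = no inhibition at any dose, or no curve.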
molecular target: Potassium voltage-gated channel subfamily KQT member 2 (Rattus norvegicus) (UniProt O88943); test: blockade of KCNQ2 thallium flux – cell-based, FluxOR thallium flux, CRC set 2, selectivity assay for KCNK9 inhibitor project, SAR follow-up (AID 588800); settings: KCNQ2-expressing cells; series mostly up to 30 µM
Sequence (O88943 whole entry, looked up): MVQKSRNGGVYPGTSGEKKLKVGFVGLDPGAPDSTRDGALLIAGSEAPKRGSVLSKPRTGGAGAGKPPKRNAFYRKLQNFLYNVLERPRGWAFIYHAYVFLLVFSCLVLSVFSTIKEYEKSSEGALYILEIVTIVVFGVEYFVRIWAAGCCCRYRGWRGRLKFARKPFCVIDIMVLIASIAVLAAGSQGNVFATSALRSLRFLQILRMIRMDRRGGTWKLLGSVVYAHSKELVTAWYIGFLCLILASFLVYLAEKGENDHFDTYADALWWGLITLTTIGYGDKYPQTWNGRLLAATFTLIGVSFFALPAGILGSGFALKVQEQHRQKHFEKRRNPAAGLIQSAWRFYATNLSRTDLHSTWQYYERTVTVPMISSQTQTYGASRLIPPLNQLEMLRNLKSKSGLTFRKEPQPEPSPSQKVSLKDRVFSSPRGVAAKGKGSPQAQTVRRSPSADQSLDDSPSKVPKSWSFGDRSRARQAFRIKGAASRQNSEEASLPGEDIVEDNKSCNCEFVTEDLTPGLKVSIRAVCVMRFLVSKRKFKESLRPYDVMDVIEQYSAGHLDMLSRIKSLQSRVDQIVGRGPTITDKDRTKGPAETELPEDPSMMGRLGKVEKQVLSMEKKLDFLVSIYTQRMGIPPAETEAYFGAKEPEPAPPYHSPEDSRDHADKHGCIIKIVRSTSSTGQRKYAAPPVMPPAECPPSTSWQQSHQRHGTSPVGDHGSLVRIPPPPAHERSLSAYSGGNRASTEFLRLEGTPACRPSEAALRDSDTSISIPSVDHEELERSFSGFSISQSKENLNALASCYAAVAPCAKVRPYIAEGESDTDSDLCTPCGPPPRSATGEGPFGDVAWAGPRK

outcome, inactive:
COc1ccccc1C(=O)Nc1cccc(NC(=O)c2ccccc2C)c1
CCOc1ccccc1NC(=O)c1cccc(C(=O)NC2CCCC2)c1
CCOc1ccccc1NC(=O)c1cccc(NC(=O)c2ccccc2OC(F)(F)F)c1
Cc1cccc(C(=O)Nc2cccc(NC(=O)c3ccccc3C(C)C)c2)c1
O=C(Nc1cccc(NC(=O)c2ccco2)c1)c1ccccc1
O=C(Nc1cccc(NC(=O)c2cccc(F)c2)c1)c1ccccc1
Cc1cccc(C(=O)Nc2cccc(NC(=O)c3cccs3)c2)c1
Cc1cccc(C(=O)Nc2cccc(NC(=O)c3ccccc3)c2)c1
O=C(Nc1cccc(NC(=O)c2cccs2)c1)c1ccccc1
CCOc1ccccc1NC(=O)c1cccc(NC(=O)c2ccccc2C)c1
COc1ccccc1NC(=O)c1cccc(NC(=O)c2ccccc2)c1
O=C(Nc1cccc(NC(=O)c2cccc(C(F)(F)F)c2)c1)c1ccccc1
O=C(Nc1cccc(NC(=O)c2ccccc2C(F)(F)F)c1)c1ccccc1
O=C(Nc1cccc(NC(=O)c2cccnc2)c1)c1ccccc1
CCOc1ccccc1NC(=O)c1cccc(NC(=O)c2ccccc2C(F)(F)F)c1
COc1cccc(C(=O)Nc2cccc(NC(=O)c3cccc(C)c3)c2)c1
COc1cccc(C(=O)Nc2cccc(NC(=O)c3ccccc3)c2)c1
CCOc1ccccc1NC(=O)c1cccc(NC(=O)C2CCOC2)c1 (stereo not given)
Cc1cccc(C(=O)Nc2cccc(NC(=O)c3ccccc3OCC(C)C)c2)c1
COc1ccccc1NC(=O)c1cccc(NC(=O)c2ccccc2OC)c1
Cc1cccc(C(=O)Nc2cccc(NC(=O)c3cccc(C(F)(F)F)c3)c2)c1
CCOc1ccccc1NC(=O)c1cccc(NC(=O)c2ccccc2)c1
CC(c1ccco1)n1c(-c2ccoc2)n[nH]c1=S (stereo not given)
CCOc1ccccc1NC(=O)c1cccc(NC(=O)C2CCCC2)c1
COc1ccccc1C(=O)Nc1cccc(NC(=O)c2ccccc2OC)c1
CCOc1ccccc1NC(=O)c1cccc(NC(=O)C(C)(C)C)c1
COc1ccccc1C(=O)Nc1cccc(NC(=O)c2ccccc2)c1
O=C(Nc1cccc(NC(=O)c2ccoc2)c1)c1ccccc1
Cc1cccc(C(=O)Nc2cccc(NC(=O)c3ccc(Cl)cc3)c2)c1
COc1cccc(-c2n[nH]c(=S)n2C(C)C2CC3CCC2C3)c1 (stereo not given)
Cc1cccc(C(=O)Nc2cccc(NC(=O)c3cccc(C)c3)c2)c1
Cc1cccc(C(=O)Nc2ccccc2NC(=O)c2ccccc2)c1
CCOc1ccccc1C(=O)Nc1cccc(NC(=O)c2ccccc2OC)c1
CC(C1CC2CCC1C2)n1c(-c2ccc(Cl)cc2)n[nH]c1=S (stereo not given)
CCOc1ccccc1NC(=O)c1cccc(NC(=O)c2cccc(C(F)(F)F)c2)c1
